Assay results as given in PubChem BioAssay (NCATS).
Unmarked numbers belong to inactive results. No rule for the calls is given here.

test system: HIV-1 nucleocapsid protein NCp7 (binding to TG oligonucleotide); test: HIV Nucleocapsid (AID 346); settings: HIV-1 NC / fluorescein-TGTGTGTG probe, fluorescence polarization;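 also: potency is for inhibitors that block NC binding and lower polarization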
Outline: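 Fluorescence polarization binding of 100 nM HIV-1 NC to 10 nM fluorescein-labelled TG4xF oligonucleotide. Buffer was Hepes pH 7.5 with 250mM NaCl, 1uM ZnCl2, TCEP and 2-mercaptoethanol. Compounds were incubated 1 hr at room temperature before the read.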
Potency is read from the fitted curve at half-maximal effect.

Q: `CNc1ccnc(-c2ccccc2C)n1` was tested. Which Potency did it give?
A: Its Potency is > 20 µM.

Q: How did the Potency turn out when `COc1ccccc1CNc1ncncc1-c1ccccc1Cl` was run?
A: Its Potency is > 20 µM.

Q: How did the Potency turn out when `COc1ncc2nc(C)c(=O)n(CCC#N)c2n1` was run?
A: Its Potency is > 20 µM.

Q: Which Potency does the source give for `CC(=O)N1CCC2(CC1)CCN(c1ccc(-c3ccccc3)cc1)CC2` here?
A: Its Potency is > 20 µM.

Q: With `O=c1c(CCc2ccccc2)nc2cnc(N3CCNCC3)nc2n1C1CC1` as the compound, how does the Potency read?
A: The Potency was > 20 µM.

Q: How did the Potency turn out when `CC(=O)NCCNc1nc(-c2ccccc2Cl)nc2ccccc12` was run?
A: The Potency was > 20 µM.

Q: How did the Potency turn out when `FC(F)(F)c1ccccc1-c1cncnc1NCCc1cnc[nH]1` was run?
A: The Potency was > 20 µM.

Q: Which Potency does the source give for `COc1ccc2[nH]cc(CCNc3ncnc4ccc(-c5ccccc5OC)cc34)c2c1` here?
A: Its Potency is > 20 µM.

Q: Which Potency does the source give for `Cc1nc2cnc(N(C)C)nc2n(C2CC2)c1=O` here?
A: Its Potency is > 20 µM.

Q: `CC(=O)NCCNc1ncnc2ccc(-c3ccccc3C)cc12` was tested. Which Potency did it give?
A: Its Potency is > 20 µM.

Q: With `O=C(c1cnccn1)N1CCC2(CC1)CN(c1ccccn1)C2` as the compound, how does the Potency read?
A: The Potency was > 20 µM.

Q: Which Potency does the source give for `CC(=O)N1CCC2(CC1)CN(C(=O)Nc1cccc(C#N)c1)C2` here?
A: The Potency was > 20 µM.

Q: `CCNc1ncc2nc(-c3ccc(F)cc3)c(=O)n(-c3ccccc3)c2n1` was tested. Which Potency did it give?
A: Its Potency is > 20 µM.

Q: Which Potency does the source give for `CS(=O)(=O)Nc1cccc(-c2ccc3ncnc(N4CCOCC4)c3c2)c1` here?
A: The Potency was > 20 µM.

Q: With `COc1cccc(Cn2c(=O)c(C)nc3cnc(N4CCN(C)CC4)nc32)c1` as the compound, how does the Potency read?
A: The Potency was > 20 µM.

Q: `O=c1cnc2cnc(Nc3ccccc3)nc2n1C1CC1` was tested. Which Potency did it give?
A: The Potency was > 20 µM.

Q: Which Potency does the source give for `Cc1noc(C)c1-c1nccc(-n2ccnc2)n1` here?
A: The Potency was > 20 µM.

Q: `COc1ccccc1CNc1ncncc1-c1ccc2c(c1)OCO2` was tested. Which Potency did it give?
A: The Potency was > 20 µM.

Q: Which Potency does the source give for `COc1ncc2nc(C)c(=O)n(C)c2n1` here?
A: The Potency was > 20 µM.

Q: How did the Potency turn out when `COCCn1c(=O)c(-c2ccc(F)cc2)nc2cnc(Nc3cccc(OC)c3)nc21` was run?
A: Its Potency is > 20 µM.

Q: `COCCn1c(=O)c(-c2ccc(OC)cc2)nc2cnc(Oc3cccc(Cl)c3)nc21` was tested. Which Potency did it give?
A: The Potency was > 20 µM.

Q: Which Potency does the source give for `Cc1noc(C)c1-c1cncnc1N(C)Cc1ccco1` here?
A: Its Potency is > 20 µM.

Q: With `Cc1noc(C)c1-c1nccc(NCc2cccs2)n1` as the compound, how does the Potency read?
A: The Potency was > 20 µM.

Q: `Cc1noc(C)c1-c1cc(NCc2cccnc2)ncn1` was tested. Which Potency did it give?
A: The Potency was > 20 µM.

Q: `COc1ccc(C(=O)N2CCC[C@@]3(CCN(c4ncccn4)C3)C2)cc1` was tested. Which Potency did it give?
A: Its Potency is > 20 µM.

Q: Which Potency does the source give for `O=C(c1cnccn1)N1CCC2(CCCN(c3cccc(-c4ccccc4)c3)C2)CC1` here?
A: The Potency was > 20 µM.

Q: `CC(C)CN1CCC2(CC1)CCN(C(=O)c1cccc(F)c1)CC2` was tested. Which Potency did it give?
A: Its Potency is > 20 µM.

Q: How did the Potency turn out when `COc1ncc2nc(CCc3ccccc3)c(=O)n(Cc3cccs3)c2n1` was run?
A: Its Potency is > 20 µM.

Q: For `CCNc1ncc2ncc(=O)n(C3CC3)c2n1`, which Potency is on record?
A: The Potency was > 20 µM.

Q: For `Cc1ccccc1-c1nc(NC2CC2)c2ccccc2n1`, which Potency is on record?
A: The Potency was > 20 µM.

Q: How did the Potency turn out when `COCCn1c(=O)c(-c2cc(F)cc(F)c2)nc2cnc(Oc3ccccc3)nc21` was run?
A: The Potency was > 20 µM.

Q: `O=C(c1cnccn1)N1CCC2(CC1)CN(c1ccccc1)C2` was tested. Which Potency did it give?
A: Its Potency is > 20 µM.

Q: For `COc1cccc(-c2cncnc2NCc2cnc(C)cn2)c1`, which Potency is on record?
A: Its Potency is > 20 µM.

Q: For `N#Cc1cccc(NC(=O)N2CCC3(CC2)CCN(C(=O)c2ccco2)CC3)c1`, which Potency is on record?
A: The Potency was > 20 µM.

Q: How did the Potency turn out when `O=C(c1ccco1)N1CCC[C@@]2(CCN(Cc3ccccc3)C2)C1` was run?
A: Its Potency is > 20 µM.

Q: Which Potency does the source give for `COc1cccc(-c2cncnc2NCc2cccs2)c1` here?
A: The Potency was > 20 µM.

Q: `COc1cccc(Cn2c(=O)c(-c3cccc(C#N)c3)nc3cnc(OC)nc32)c1` was tested. Which Potency did it give?
A: The Potency was > 20 µM.

Q: For `Cc1nc2cnc(N3CCOCC3)nc2n(CCC#N)c1=O`, which Potency is on record?
A: The Potency was > 20 µM.

Q: `N#CCCn1c(=O)c(-c2cccs2)nc2cnc(OCc3ccccc3)nc21` was tested. Which Potency did it give?
A: The Potency was > 20 µM.

Q: With `COc1ccccc1-c1nccc(NCc2cnc(C)cn2)n1` as the compound, how does the Potency read?
A: The Potency was > 20 µM.
